Calls of active or inactive are those of the source. Unless noted, how the calls were made is not given here.
Experiments:
[1] = compound effects on lung adenocarcinoma cell viability – A549, calcein-AM fluorescence, 48 h, basal, profiling panel (AID 1162); conditions: higher = more signal; further: test concentration not given here
[2] = compound effects on differentiated 3T3-L1 adipocyte viability – cell-based, 3T3-L1 adipocytes, calcein-AM fluorescence, 48 h, basal, profiling panel (AID 1163); conditions: 3T3-L1 adipocytes viability, higher = more signal; further: test concentration not given here
[3] = compound effects on hepatocellular carcinoma cell viability – HepG2, calcein-AM fluorescence, 48 h, basal, profiling panel (AID 1164); conditions: higher = more signal; further: test concentration not given here
[4] = compound effects on multiple myeloma cell viability – MM1S, calcein-AM fluorescence, 48 h, basal, profiling panel (AID 1165); conditions: higher = more signal; further: test concentration not given here
[5] = calcein-AM signal in unstimulated myeloma cells – cell-based, calcein-AM fluorescence, 48 h, PK04 Diversity Set, profiling panel (AID 1166); conditions: RPMI8226 myeloma viability, higher = more signal;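 further: cells grown under basal conditions without added stimulus; test concentration not given here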
[6] = JC-1 mitochondrial signal, unstimulated HepG2 cells – cell-based, JC-1 fluorescence, 24 h, 100 nL compound, profiling panel (AID 1167); conditions: HepG2 mitochondrial potential, higher = more signal; further: test concentration not given here
[7] = JC-1 mitochondrial signal, unstimulated adipocytes – cell-based, JC-1 fluorescence, 3T3-L1 adipocytes, 24 h, 100 nL compound, profiling panel (AID 1168); conditions: JC-1 mitochondrial fluorescence, higher = more signal, called active from +8 up or from −8 down; further: test concentration not given here
[8] = JC-1 mitochondrial signal, unstimulated myeloma cells – cell-based, JC-1 fluorescence, RPMI8226, 24 h, 100 nL compound, profiling panel (AID 1169); conditions: JC-1 mitochondrial potential fluorescence, higher = more signal; further: test concentration not given here
[9] = JC-1 mitochondrial signal, unstimulated MM1S myeloma – cell-based, JC-1 fluorescence, 24 h, 100 nL compound, profiling panel (AID 1170); conditions: MM1S mitochondrial potential, higher = more signal; further: test concentration not given here
[10] = resazurin metabolic signal in A549 cells – cell-based, resazurin fluorescence, 24 h, PK04 Diversity Set, profiling panel (AID 1171); conditions: A549 viability, higher = more signal, called active from +8 up or from −8 down; further: test concentration not given here
[11] = resazurin metabolic signal in HepG2 cells – cell-based, resazurin fluorescence, 24 h, PK04 Diversity Set, profiling panel (AID 1172); conditions: HepG2 viability, higher = more signal; further: test concentration not given here
[12] = budding yeast growth changes without added modifier – OD600, strain BY4716, 24 h, basal condition, primary screen (AID 1173); conditions: S. cerevisiae BY4716 growth, OD600, 24 h; higher = more signal, called active from +8 up or from −8 down
[13] = viability profiling in MM1S myeloma cells – cell-based, resazurin fluorescence, basal, 24 h, PK04 Diversity Set, profiling panel (AID 1174); conditions: higher = more signal, called active from +8 up or from −8 down; further: test concentration not given here
[14] = target: Dihydroorotate dehydrogenase (quinone), mitochondrial (Plasmodium falciparum (isolate 3D7)) (UniProt Q08210); assay: inhibition of P. falciparum DHODH – biochemical, C-terminal His tag, absorbance 600 nm, primary screen (AID 1175); conditions: PfDHODH enzyme, DCIP absorbance 600 nm; higher = more signal, called active from +8 up or from −8 down;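 further: recombinant parasite enzyme with a five histidine tag at its C terminus; test concentration not given here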
[15] = inhibition of PAO1 biofilm formation – strain PAO1, LB-PBS medium, absorbance 600 nm, primary screen (AID 1176); further: test concentration not given here; conditions: P. aeruginosa PAO1 growth/biofilm, A600, 12 h; higher = more signal
[16] = growth modulation of vineyard yeast isolate – strain RM11-1a, OD600, basal, 24 h, primary screen (AID 1177);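 further: cultures grown under basal conditions with no added stressor; test concentration not given here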; conditions: S. cerevisiae RM11-1a growth, OD600, 24 h; higher = more signal, called active from +8 up or from −8 down
[17] = growth of efflux-deficient E. coli DRC39 – strain DRC39, OD650, 24 h, E. coli filamentation inducers, primary screen (AID 1178);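 further: growth measured as culture turbidity by optical density at 650 nm; test concentration not given here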; conditions: E. coli DRC39 acrAB, higher = more signal, called active from +8 up or from −8 down
[18] = growth of efflux-deficient E. coli DRC39 – strain DRC39, OD650, 48 h, E. coli filamentation inducers, primary screen (AID 1179);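 further: screen aims at cell division blockers that make cells filament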; conditions: E. coli DRC39 delta-acrAB growth, higher = more signal, called active from +8 up or from −8 down
[19] = viability profiling in RPMI8226 myeloma cells – cell-based, resazurin fluorescence, basal, 24 h, PK04 Diversity Set, profiling panel (AID 1180); conditions: higher = more signal;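 further: RPMI8826 multiple myeloma cell line at 5000 cells per well; test concentration not given here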
[20] = target: E3 ubiquitin-protein ligase XIAP (Homo sapiens) (UniProt P98170); assay: small molecules binding XIAP protein – biophysical, small-molecule microarray, fluorescence 635 nm, primary screen (AID 1181); conditions: higher = more signal;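 further: score merges 667 nm emission and signal to noise over triplicate slides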
Chain of E3 ubiquitin-protein ligase XIAP (Homo sapiens) (P98170 whole entry, looked up): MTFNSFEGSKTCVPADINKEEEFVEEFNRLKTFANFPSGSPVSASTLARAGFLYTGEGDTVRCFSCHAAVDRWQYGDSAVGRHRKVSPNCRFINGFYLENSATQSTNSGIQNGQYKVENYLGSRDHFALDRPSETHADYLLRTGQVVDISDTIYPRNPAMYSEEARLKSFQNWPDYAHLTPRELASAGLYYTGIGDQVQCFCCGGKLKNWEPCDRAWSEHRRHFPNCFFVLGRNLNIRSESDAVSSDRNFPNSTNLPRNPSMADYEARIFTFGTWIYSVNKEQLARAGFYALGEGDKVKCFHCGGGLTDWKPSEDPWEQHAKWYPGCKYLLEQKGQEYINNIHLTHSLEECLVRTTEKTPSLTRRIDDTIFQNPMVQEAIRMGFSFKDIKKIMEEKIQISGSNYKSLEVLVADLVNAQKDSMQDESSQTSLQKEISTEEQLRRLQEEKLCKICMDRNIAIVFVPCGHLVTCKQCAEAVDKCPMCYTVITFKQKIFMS

Chain of Dihydroorotate dehydrogenase (quinone), mitochondrial (Plasmodium falciparum (isolate 3D7)) (Q08210 whole entry, looked up): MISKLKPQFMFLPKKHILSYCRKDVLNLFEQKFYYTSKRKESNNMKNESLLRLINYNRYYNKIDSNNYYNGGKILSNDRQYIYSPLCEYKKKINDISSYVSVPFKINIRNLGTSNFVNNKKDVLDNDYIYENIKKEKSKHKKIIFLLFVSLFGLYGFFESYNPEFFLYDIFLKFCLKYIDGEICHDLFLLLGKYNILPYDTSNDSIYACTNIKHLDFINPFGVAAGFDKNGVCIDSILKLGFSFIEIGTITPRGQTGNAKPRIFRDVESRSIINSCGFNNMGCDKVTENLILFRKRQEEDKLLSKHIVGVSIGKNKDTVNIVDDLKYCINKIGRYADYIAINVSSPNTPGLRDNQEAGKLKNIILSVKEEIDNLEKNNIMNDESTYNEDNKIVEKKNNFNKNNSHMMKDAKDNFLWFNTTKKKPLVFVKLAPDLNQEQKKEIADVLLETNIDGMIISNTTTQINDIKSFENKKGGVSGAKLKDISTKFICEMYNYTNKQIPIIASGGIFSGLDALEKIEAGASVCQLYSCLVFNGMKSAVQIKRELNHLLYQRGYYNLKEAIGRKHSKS

| SMILES | z-score [1] | z-score [2] | z-score [3] | z-score [4] | z-score [5] | z-score [6] | z-score [7] | z-score [8] | z-score [9] | z-score [10] | z-score [11] | z-score [12] | z-score [13] | composite z-score [14] | z-score [15] | z-score [16] | z-score [17] | z-score [18] | z-score [19] | composite z-score [20] |
| --- | --- | --- | --- | --- | --- | --- | --- | --- | --- | --- | --- | --- | --- | --- | --- | --- | --- | --- | --- | --- |
| CC1CC/C=C\[C@H]2OC34C=CCN(CCN5CCOCC5)C(=O)[C@H]3N(C(CO)C(C)C)C(=O)[C@@H]4C2C(=O)O1 (stereo not given in full) | 0.0685 | -1.26 | 0.545 | -0.515 | 0.0582 | -0.989 | -0.161 (inactive) | 0.19 | -0.308 | -0.37 (inactive) | -0.137 | 0.183 (inactive) | -0.885 (inactive) | -3.11 (inactive) | -0.869 (inactive) | -0.459 (inactive) | 0.332 (inactive) | 0.365 (inactive) | -0.465 | -0.0172 |
| COCCCNC(=O)[C@@]1(Cc2ccccc2I)c2ccccc2C(=O)N(Cc2ccccc2C(F)(F)F)[C@H]1c1ccc(CO)cc1 | -0.369 | -0.884 | -0.305 | -1.14 | -1.61 | 0.405 | -1.19 (inactive) | -0.578 | -0.553 | 1.77 (inactive) | 0.331 | -0.088 (inactive) | 0.377 (inactive) | 0.543 (inactive) | -0.963 (inactive) | 1.38 (inactive) | 0.309 (inactive) | 0.324 (inactive) | 0.426 | -0.223 |
| O=C1C2C=CC(C(O)C(c3ccccc3)c3ccccc3)N(Nc3ccccc3F)C2C(=O)N1c1ccccc1 (stereo not given) | -0.486 | -0.368 | 0.355 | -1.33 | -0.0284 | -1.7 | -1.3 (inactive) | 0.284 | -0.73 | -0.021 (inactive) | -0.353 | -0.704 (inactive) | -0.813 (inactive) | 1.68 (inactive) | 0.34 (inactive) | 1.52 (inactive) | -0.872 (inactive) | -0.82 (inactive) | -1.32 | 0.0617 |
| CC[C@@H](O[Si](C#C[Si](C(C)C)(C(C)C)C(C)C)(C(C)C)C(C)C)c1cn([C@H](C)c2ccccc2)nn1 | -0.7 | -0.685 | -0.499 | 0.375 | 0.253 | -0.0266 | -1.02 (inactive) | 0.0594 | -0.876 | 0.566 (inactive) | -0.0011 | 1.66 (inactive) | 0.248 (inactive) | 0.308 (inactive) | 0.596 (inactive) | 0.887 (inactive) | -0.263 (inactive) | 0.142 (inactive) | 0.328 | -0.209 |
| COC(=O)c1c2oc(c1C(=O)OC)C(=O)N[C@H](Cc1ccccc1)Cn1cc(nn1)C1(CCCCC1)NC(=O)N[C@H](CO)CC2 | 0.78 | 0.705 | 0.286 | 0.977 | 0.943 | 0.381 | 0.621 (inactive) | -0.662 | -1.2 | -0.547 (inactive) | 0.483 | -2.6 (inactive) | 0.247 (inactive) | -0.174 (inactive) | 0.772 (inactive) | 0.0801 (inactive) | -0.051 (inactive) | 0.565 (inactive) | 0.245 | -0.113 |
| O=C1O[C@H](c2ccccc2)[C@H](c2ccccc2)N2[C@H]1[C@@H](C(=O)Nc1nc3ccccc3s1)[C@]1(C(=O)Nc3ccccc31)[C@H]2c1ccccc1OCCO | -1.59 | 0.842 | -1.97 | -1.61 | -3.67 | -2.27 | 4.1 (inactive) | -1.16 | -1.37 | -2.35 (inactive) | 0.551 | 0.448 (inactive) | -1.93 (inactive) | 0.386 (inactive) | 2.76 (inactive) | 2.72 (inactive) | -0.0179 (inactive) | -0.145 (inactive) | -3.31 | -0.128 |
| COCCCNC(=O)[C@]1(Cc2ccccc2N=[N+]=[N-])N=C(c2ccc(OCCCO)cc2)O[C@@H]1c1ccccc1 | -0.751 | 0.16 | -0.757 | -3.22 | -3.9 | 2.34 | 1.84 (inactive) | -1.27 | -0.774 | 0.345 (inactive) | 0.83 | -0.591 (inactive) | -1.25 (inactive) | -0.28 (inactive) | -0.444 (inactive) | -0.029 (inactive) | 2.99 (inactive) | 0.26 (inactive) | -0.953 | 0.267 |
| COC(=O)[C@@]1(Cc2ccc(F)cc2)[C@H]2c3cc(C(=O)N(C)C)n(Cc4ccc(C(F)(F)F)nc4)c3C[C@H]2CN1C(=O)c1ccccc1 | -0.509 | -0.602 | 0.158 | -0.201 | -1.36 | 1.79 | -0.602 (inactive) | -0.135 | -1.48 | -0.695 (inactive) | -0.575 | 0.512 (inactive) | -1.04 (inactive) | 0.0058 (inactive) | -0.359 (inactive) | 0.337 (inactive) | -0.532 (inactive) | -0.171 (inactive) | -0.912 | 0.109 |
| CCCCCN1CC=CC23O[C@@H]4/C=C\CCCOC(=O)C4[C@H]2C(=O)N(CCCCCO)[C@@H]3C1=O (stereo not given in full) | 0.386 | 1.96 | -0.216 | 0.281 | 1.13 | -0.116 | 1.24 (inactive) | -0.21 | -0.235 | 0.844 (inactive) | 0.809 | -1.17 (inactive) | 1.33 (inactive) | -0.869 (inactive) | 0.0962 (inactive) | -1.08 (inactive) | 0.279 (inactive) | -0.0568 (inactive) | 1.33 | 0.165 |
